Among the data in PubChem BioAssay (EPA / NIEHS) are outcome and AC50 values, retold here.

Each structure is given as a SMILES string. “And” between values parts separate entries of the source, which are not always exact repeats. Identical values can stand only once. Results filed as inconclusive are left out. More than one record can exist for a structure, and the calls need not agree. The source made the active and inactive calls. The calls were made as follows: active = hit-call score of the fitted dose curve at least 0.9, where 1 is the maximum; inconclusive = response in the unintended direction; inactive = score below 0.9.

For assay [1], the target named is Glycogen synthase kinase-3 beta (Homo sapiens) (UniProt P49841). Briefly: NVS_ENZ_hGSK3b: NovaScreen (NVS) Enzymatic Assay for human Glycogen Synthase Kinase-3 beta (GSK3b) (AID 2283165). Put shortly: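 Recombinant enzyme with specific fluorescent substrate, 1 h, product separated by electrophoretic mobility shift. Primary duplicate screen at 25 uM; actives (e.g. 30% inhibition) followed in singleton concentration-response to 50 uM. Signal loss fitted versus DMSO.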

In assay [2] the target is human Janus Kinase 2 (Jak2), JAK2 (gene 3717) (UniProt O60674). Briefly: NVS_ENZ_hJak2: NovaScreen (NVS) Enzymatic Assay for human Janus Kinase 2 (Jak2) (AID 2283169). In a few lines: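 Single-point duplicate screen at 25 uM, with hits run in concentration series to a 50 uM top dose. Substrate-product separation by mobility shift with fluorescence detection, 1 h post-dosing; DMSO baseline.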
Sequence of human Janus Kinase 2 (Jak2), JAK2 (gene 3717) (O60674 whole entry, looked up): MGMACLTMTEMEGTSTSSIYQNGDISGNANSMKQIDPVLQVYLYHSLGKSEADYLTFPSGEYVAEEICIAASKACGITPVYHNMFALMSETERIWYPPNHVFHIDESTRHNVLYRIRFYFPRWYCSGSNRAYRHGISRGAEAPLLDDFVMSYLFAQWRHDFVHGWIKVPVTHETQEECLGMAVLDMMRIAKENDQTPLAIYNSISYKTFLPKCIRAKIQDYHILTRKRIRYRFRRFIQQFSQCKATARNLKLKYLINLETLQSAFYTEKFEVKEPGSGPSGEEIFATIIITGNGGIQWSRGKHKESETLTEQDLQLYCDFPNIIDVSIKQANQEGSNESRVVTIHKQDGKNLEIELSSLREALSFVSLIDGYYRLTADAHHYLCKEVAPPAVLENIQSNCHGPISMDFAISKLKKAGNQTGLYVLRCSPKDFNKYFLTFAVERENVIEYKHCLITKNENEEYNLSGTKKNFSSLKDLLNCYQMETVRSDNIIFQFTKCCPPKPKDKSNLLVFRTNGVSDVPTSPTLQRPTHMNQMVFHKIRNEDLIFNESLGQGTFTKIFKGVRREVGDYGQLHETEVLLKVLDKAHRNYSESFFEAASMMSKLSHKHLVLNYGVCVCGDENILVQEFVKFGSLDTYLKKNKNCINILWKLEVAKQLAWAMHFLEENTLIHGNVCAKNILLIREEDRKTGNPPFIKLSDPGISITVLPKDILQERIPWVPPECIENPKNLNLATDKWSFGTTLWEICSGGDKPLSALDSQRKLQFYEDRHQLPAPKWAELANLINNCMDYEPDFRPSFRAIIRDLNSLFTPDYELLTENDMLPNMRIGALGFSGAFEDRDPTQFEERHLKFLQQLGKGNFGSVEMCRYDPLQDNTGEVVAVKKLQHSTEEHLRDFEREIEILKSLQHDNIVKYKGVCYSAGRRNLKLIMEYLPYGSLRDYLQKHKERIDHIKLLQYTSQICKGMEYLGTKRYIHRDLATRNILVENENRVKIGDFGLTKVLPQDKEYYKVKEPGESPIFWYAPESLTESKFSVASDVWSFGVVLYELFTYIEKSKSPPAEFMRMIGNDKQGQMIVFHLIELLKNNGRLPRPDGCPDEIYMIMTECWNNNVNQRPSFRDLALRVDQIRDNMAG

Assay [3] concerns the target human Phosphodiesterase 5 (PDE5), PDE5A (gene 8654) (UniProt O76074). Kind of assay: NVS_ENZ_hPDE5: NovaScreen (NVS) Enzymatic Assay for human Phosphodiesterase 5 (PDE5) (AID 2283194). Put shortly:
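Screening began in duplicate at 25 uM, with actives taken into concentration-response. Enzyme activity of recombinant PDE5 toward its substrate was measured at 1 h by fluorescence mobility-shift detection, relative to DMSO controls.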

For assay [4], the target named is human Matrix Metalloproteinase-2 (MMP2), MMP2 (gene 4313) (UniProt P08253). Briefly: NVS_ENZ_hMMP2: NovaScreen (NVS) Enzymatic Assay for human Matrix Metalloproteinase-2 (MMP2) (AID 2283184). Put shortly: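 Compounds first screened in duplicate at a single 25 uM, with actives followed up in concentration series. Recombinant human MMP2 cleaves a fluorogenic substrate; fluorescence taken at 1 h, inhibition fitted relative to DMSO.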

In assay [5] the target is human c-Jun N-terminal Kinases (JNK2), MAPK9 (gene 5601) (UniProt P45984). Kind of assay: NVS_ENZ_hJNK2: NovaScreen (NVS) Enzymatic Assay for human c-Jun N-terminal Kinases (JNK2) (AID 2283171). In a few lines: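 Chemicals first tested in duplicate at 25 uM, then in singleton concentration series up to 50 uM, against extracted JNK2 enzyme. Activity loss read by fluorescence with mobility-shift separation 1 h post-dose; DMSO baseline.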

The target in assay [6] is Mitogen-activated protein kinase 3 (Homo sapiens) (UniProt P27361). Kind of assay: NVS_ENZ_hMAPK3: NovaScreen (NVS) Enzymatic Assay for human Mitogen-Activated Protein Kinase 3 (MAPK 3) (AID 2283177). In a few lines: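 Chemicals were first tested in duplicate at 25 uM, with hits re-run as concentration series (max 50 uM). Recombinant enzyme activity, measured 1 h post-dose in a cell-free format, was read by fluorescence/mobility shift relative to DMSO.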
Sequence of Mitogen-activated protein kinase 3 (Homo sapiens) (P27361 whole entry, looked up): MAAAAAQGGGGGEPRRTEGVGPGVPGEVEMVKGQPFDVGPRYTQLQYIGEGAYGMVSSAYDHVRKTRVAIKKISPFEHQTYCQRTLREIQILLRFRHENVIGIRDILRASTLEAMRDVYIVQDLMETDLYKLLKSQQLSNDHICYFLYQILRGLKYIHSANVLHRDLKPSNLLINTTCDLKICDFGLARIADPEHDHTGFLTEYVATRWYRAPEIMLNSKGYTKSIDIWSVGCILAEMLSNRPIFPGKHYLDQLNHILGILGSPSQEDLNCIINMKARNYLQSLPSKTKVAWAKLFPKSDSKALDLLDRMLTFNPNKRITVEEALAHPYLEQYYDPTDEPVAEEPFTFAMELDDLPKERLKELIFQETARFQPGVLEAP

Assay [7] concerns the target human MAP Kinase-Activated Protein Kinase 2 (MAPKAPK2), MAPKAPK2 (gene 9261) (UniProt P49137). Kind of assay: NVS_ENZ_hMAPKAPK2: NovaScreen (NVS) Enzymatic Assay for human MAP Kinase-Activated Protein Kinase 2 (MAPKAPK2) (AID 2283178). In a few lines:
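Chemicals screened in duplicate at 25 uM, then to 50 uM top concentration in concentration-response, against recombinant human MAPKAPK2; substrate conversion read 1 hr post-dosing by fluorescence after electrophoretic mobility-shift separation, loss-of-signal relative to DMSO.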

The target in assay [8] is Collagenase 3 (Homo sapiens) (UniProt P45452). Briefly: NVS_ENZ_hMMP13: NovaScreen (NVS) Enzymatic Assay for human Matrix Metalloproteinase-13 (MMP13) (AID 2283182). Put shortly: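 Recombinant MMP13 cleaving fluorescent substrate, cell-free, measured 1 h after dosing. Primary duplicate screen at 25 uM; actives tested in concentration-response up to 50 uM; loss of signal relative to DMSO.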

The target in assay [9] is human Matrix Metalloproteinase-7 (MMP7), MMP7 (gene 4316) (UniProt P09237). Briefly: NVS_ENZ_hMMP7: NovaScreen (NVS) Enzymatic Assay for human Matrix Metalloproteinase-7 (MMP7) (AID 2283183). Put shortly:
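Compounds first tested at 25 uM in duplicate, then at up to 50 uM in concentration series if active. Protease activity measured by fluorescence intensity 1 h after dosing, with fitting relative to DMSO.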

The target of assay [10] is human Matrix Metalloproteinase-3 (MMP3), MMP3 (gene 4314) (UniProt P08254). Briefly: NVS_ENZ_hMMP3: NovaScreen (NVS) Enzymatic Assay for human Matrix Metalloproteinase-3 (MMP3) (AID 2283185). Put shortly: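 Fluorescent substrate turnover by recombinant MMP3 read after 1 h, signal loss scored against DMSO. Compounds first run in duplicate at 25 uM single dose, then actives confirmed by concentration series.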

The target of assay [11] is human Mitogen- and Stress-activated Protein Kinase-1 (Msk1), RPS6KA5 (gene 9252) (UniProt O75582). Kind of assay: NVS_ENZ_hMsk1: NovaScreen (NVS) Enzymatic Assay for human Mitogen- and Stress-activated Protein Kinase-1 (Msk1) (AID 2283187). In a few lines: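 Chemicals first run in duplicate at 25 uM, with actives followed up in singleton concentration series to 50 uM maximum. Enzyme activity came from substrate/product mobility-shift separation with fluorescence detection after 1 h incubation of the recombinant protein.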

Assay [12] deals with human Phosphodiesterase 4A1 (PDE4A1), PDE4A (gene 5141) (UniProt P27815). Briefly: NVS_ENZ_hPDE4A1: NovaScreen (NVS) Enzymatic Assay for human Phosphodiesterase 4A1 (PDE4A1) (AID 2283191). Put shortly: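 Fluorescent substrate turnover by recombinant PDE4A1 read after 1 h by mobility-shift separation. Primary duplicate screen at 25 uM; hits retested in concentration series with a 50 uM maximum, relative to DMSO.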
Sequence of human Phosphodiesterase 4A1 (PDE4A1), PDE4A (gene 5141) (P27815 whole entry, looked up): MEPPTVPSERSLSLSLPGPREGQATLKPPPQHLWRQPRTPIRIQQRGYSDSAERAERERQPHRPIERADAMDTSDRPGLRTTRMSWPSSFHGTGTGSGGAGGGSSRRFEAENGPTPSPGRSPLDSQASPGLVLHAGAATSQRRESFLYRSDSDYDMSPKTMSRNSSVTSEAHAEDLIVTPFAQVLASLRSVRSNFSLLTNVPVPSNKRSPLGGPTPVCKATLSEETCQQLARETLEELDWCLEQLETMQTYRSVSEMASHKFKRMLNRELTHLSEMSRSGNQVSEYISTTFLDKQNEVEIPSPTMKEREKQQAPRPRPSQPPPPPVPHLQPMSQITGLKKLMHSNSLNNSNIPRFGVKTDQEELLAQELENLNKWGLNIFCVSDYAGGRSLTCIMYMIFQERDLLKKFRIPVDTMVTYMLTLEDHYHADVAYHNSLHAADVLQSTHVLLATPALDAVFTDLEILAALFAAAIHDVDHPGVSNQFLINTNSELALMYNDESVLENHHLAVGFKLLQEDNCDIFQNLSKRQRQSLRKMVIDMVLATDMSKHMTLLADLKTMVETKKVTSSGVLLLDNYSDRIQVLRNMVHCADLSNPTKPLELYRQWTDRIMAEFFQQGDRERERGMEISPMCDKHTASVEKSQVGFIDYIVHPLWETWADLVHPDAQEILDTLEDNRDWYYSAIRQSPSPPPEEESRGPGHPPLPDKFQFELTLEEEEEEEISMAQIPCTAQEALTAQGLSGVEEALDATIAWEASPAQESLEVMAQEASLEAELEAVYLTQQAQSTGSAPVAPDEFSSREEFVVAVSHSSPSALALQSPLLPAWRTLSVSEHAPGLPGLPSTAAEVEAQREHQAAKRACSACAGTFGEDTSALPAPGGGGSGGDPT

For assay [13], the target named is cAMP-dependent protein kinase catalytic subunit alpha (Homo sapiens) (UniProt P17612). Kind of assay: NVS_ENZ_hPKA: NovaScreen (NVS) Enzymatic Assay for human Protein Kinase A (PKA) (AID 2283192). Put shortly: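 Cell-free kinase activity read by fluorescence after mobility-shift separation of substrate and product, 1 h post-dosing. Single-concentration duplicate screen (25 uM) preceded singleton concentration series (top 50 uM); loss of signal versus DMSO.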

Assay [14] addresses human Phosphodiesterase 10 (PDE10), PDE10A (gene 10846) (UniProt Q9Y233). Briefly: NVS_ENZ_hPDE10: NovaScreen (NVS) Enzymatic Assay for human Phosphodiesterase 10 (PDE10) (AID 2283195). Put shortly:
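Biochemical single-readout PDE10A assay, cell-free, extracted protein. Compounds first screened at 25 uM in duplicate, hits then titrated to 50 uM max. Activity measured after 1 h; loss-of-signal fitted against DMSO negative control.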

Assay [15] concerns the target human Phosphoinositide 3-kinase alpha (PI3Ka), PIK3CA (gene 5290) (UniProt P42336). Kind of assay: NVS_ENZ_hPI3Ka: NovaScreen (NVS) Enzymatic Assay for human Phosphoinositide 3-kinase alpha (PI3Ka) (AID 2283196). Put shortly:
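Duplicate single-point screen (25 uM), then singleton dose-response (max 50 uM) for compounds meeting the threshold. Cell-free kinase reaction, 1 h; fluorescent mobility-shift readout.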

In assay [16] the target is Serine/threonine-protein phosphatase PP1-alpha catalytic subunit (Homo sapiens) (UniProt P62136). Briefly: NVS_ENZ_hPPP1CA: NovaScreen (NVS) Enzymatic Assay for human Protein Phosphatase 1 Aatalytic subunit Alpha (PPP1CA) (AID 2283200). Put shortly:
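Chemicals were first screened in duplicate at 25 uM, and those passing threshold (e.g. 30% inhibition) were run as concentration series to 50 uM. Cell-free recombinant protein, 1.33 h read, fluorescent substrate/product mobility-shift detection, normalised to DMSO.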

Assay [17] deals with human Matrix Metalloproteinase-9 (MMP9), MMP9 (gene 4318) (UniProt P14780). Kind of assay: NVS_ENZ_hMMP9: NovaScreen (NVS) Enzymatic Assay for human Matrix Metalloproteinase-9 (MMP9) (AID 2283190).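 Also: cell-free recombinant MMP9 protease activity read by fluorescent substrate signal; active means inhibition seen as loss of fluorescence signal versus DMSO.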 Put shortly: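 Screening concentration 25 uM, duplicate wells, then dose series for confirmation. Cell-free enzymatic reaction measured by fluorescence intensity 1 h post-dosing; decreased signal versus DMSO taken as activity.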

Assay [18] has as its target human LYN Proto-Oncogene, Src family Tyrosine Kinase (LynA), LYN (gene 4067) (UniProt P07948). Briefly: NVS_ENZ_hLynA: NovaScreen (NVS) Enzymatic Assay for human LYN Proto-Oncogene, Src family Tyrosine Kinase (LynA) (AID 2283173). Put shortly:
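Recombinant kinase with fluorescent substrate; product separated from substrate by electrophoretic mobility shift and read 1 h after dosing. Duplicate screen at 25 uM, then concentration-response up to 50 uM; activity scored as signal loss against DMSO.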

Sequence of human Phosphoinositide 3-kinase alpha (PI3Ka), PIK3CA (gene 5290) (P42336 whole entry, looked up): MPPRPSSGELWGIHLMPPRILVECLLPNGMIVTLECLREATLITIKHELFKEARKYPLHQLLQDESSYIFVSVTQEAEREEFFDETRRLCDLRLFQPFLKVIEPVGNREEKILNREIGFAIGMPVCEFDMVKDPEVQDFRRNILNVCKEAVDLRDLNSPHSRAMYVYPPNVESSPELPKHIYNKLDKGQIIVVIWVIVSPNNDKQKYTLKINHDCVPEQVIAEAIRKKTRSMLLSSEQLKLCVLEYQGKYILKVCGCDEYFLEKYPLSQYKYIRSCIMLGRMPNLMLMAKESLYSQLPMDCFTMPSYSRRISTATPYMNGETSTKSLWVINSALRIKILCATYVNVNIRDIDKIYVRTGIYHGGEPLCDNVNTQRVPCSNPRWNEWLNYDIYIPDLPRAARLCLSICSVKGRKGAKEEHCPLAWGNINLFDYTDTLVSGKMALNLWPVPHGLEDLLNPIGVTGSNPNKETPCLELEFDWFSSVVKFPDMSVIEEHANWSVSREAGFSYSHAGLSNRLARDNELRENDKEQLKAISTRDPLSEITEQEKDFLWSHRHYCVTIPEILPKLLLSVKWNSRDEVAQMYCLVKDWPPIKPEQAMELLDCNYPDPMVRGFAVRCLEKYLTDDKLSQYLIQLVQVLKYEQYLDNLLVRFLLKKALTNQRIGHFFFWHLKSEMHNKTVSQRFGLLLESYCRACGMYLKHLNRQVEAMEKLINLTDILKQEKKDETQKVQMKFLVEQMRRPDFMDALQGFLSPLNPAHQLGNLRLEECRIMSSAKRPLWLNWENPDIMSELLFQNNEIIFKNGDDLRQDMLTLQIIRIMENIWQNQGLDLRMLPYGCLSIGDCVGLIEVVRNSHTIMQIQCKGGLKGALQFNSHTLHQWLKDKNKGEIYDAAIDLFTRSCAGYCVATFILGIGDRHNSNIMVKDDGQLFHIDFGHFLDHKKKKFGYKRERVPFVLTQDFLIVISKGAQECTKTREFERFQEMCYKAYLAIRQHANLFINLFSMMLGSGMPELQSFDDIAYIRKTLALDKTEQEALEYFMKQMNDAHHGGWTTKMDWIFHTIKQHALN
Sequence of human Matrix Metalloproteinase-7 (MMP7), MMP7 (gene 4316) (P09237 whole entry, looked up): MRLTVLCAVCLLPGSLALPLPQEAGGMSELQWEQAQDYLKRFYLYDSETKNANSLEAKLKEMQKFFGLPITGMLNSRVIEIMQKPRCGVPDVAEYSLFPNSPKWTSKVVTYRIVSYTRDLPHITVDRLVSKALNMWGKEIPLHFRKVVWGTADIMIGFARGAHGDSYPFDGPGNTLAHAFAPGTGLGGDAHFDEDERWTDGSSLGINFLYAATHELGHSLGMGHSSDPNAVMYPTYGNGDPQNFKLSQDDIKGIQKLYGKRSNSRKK
Sequence of human Phosphodiesterase 10 (PDE10), PDE10A (gene 10846) (Q9Y233 whole entry, looked up): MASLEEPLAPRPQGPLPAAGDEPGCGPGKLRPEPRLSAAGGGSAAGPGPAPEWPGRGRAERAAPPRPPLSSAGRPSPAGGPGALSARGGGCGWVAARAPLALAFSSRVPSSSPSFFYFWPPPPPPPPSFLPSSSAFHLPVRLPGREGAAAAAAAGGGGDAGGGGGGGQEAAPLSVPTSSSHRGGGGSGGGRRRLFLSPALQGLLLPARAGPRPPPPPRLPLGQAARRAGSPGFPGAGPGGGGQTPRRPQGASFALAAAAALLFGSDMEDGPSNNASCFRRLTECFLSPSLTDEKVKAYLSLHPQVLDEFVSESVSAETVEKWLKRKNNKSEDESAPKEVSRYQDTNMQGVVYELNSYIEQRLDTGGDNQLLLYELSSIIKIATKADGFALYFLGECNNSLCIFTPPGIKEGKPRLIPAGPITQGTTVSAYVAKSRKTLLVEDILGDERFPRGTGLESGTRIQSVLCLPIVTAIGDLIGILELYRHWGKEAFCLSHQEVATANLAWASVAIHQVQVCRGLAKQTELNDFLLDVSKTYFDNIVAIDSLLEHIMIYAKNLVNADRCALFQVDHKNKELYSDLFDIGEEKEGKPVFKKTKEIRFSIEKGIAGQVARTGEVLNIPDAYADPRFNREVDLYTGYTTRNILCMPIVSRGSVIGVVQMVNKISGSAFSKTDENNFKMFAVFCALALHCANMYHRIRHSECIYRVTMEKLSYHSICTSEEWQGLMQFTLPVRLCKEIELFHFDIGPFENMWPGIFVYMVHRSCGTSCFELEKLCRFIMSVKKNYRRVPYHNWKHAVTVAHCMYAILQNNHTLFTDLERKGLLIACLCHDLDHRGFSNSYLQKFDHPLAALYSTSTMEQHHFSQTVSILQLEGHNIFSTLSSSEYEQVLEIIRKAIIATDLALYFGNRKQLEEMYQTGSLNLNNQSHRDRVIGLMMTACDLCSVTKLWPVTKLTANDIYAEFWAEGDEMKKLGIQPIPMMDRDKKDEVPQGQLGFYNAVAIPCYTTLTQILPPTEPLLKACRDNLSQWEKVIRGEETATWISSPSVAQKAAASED

As a reminder, the AC50 is the midpoint of the concentration-response curve, whichever way the signal moves. For `c1ccc2[nH]c(-c3cscn3)nc2c1`, the result in assay [1] was inactive. The AC50 in assay [2] was 2.27 µM (active); in assay [3], 11.6 µM (active).
For the compound `CCCCCOC(=O)COc1cc(N2C(=O)C3=C(CCCC3)C2=O)c(F)cc1Cl`, the outcome in assay [4] was inactive.
Take `COCCO`: in assay [5], the compound was classed as inactive.
Turning to `S=C(S)NCCNC(=S)S.[Mn+2].[S-]C([S-])=NCCN=C([S-])[S-].[Zn+2]`, the AC50 was 1.08 µM (active) and 3.32 µM (active) and 678 nM (active) in assay [1]; 7.51 µM (active) and 40.2 µM (active) in [2]; 6.76 µM (active) and 25 µM (active) in assay [6]; 408 nM (active) and 399 nM (active) in [7]; 16.2 µM (active) in assay [8]; 3.74 µM (active) in assay [9]. The AC50 was 10.8 µM (active) in [10]; 1.45 µM (active) and 9.58 µM (active) in assay [11]; 3.82 µM (active) and 3.7 µM (active) and 10.6 µM (active) in assay [12]; 20.5 µM (active) in assay [13]; 12.5 µM (active) and 14.2 µM (active) in assay [3]; 2.41 µM (active) and 17.6 µM (active) in assay [14]. Further, in [15], the AC50 was 6.63 µM (active) and 14.6 µM (active). The compound was classed as inactive in [2], in assay [5], in assay [8], in [3] and in assay [15].
Consider `CCOC(=O)[C@H](C)Oc1ccc(Oc2nc3ccc(Cl)cc3o2)cc1`, for which the outcome in assay [8] was inactive.
On to `CC(C)CCCCCCc1ccc(O)cc1`, for which the result in assay [1], in assay [5], in assay [6], in assay [7], in [11] and in assay [12] was inactive. Besides, the compound was classed as inactive in assay [3] and in assay [16].
Turning to `CC(=O)S[C@@H]1CC2=CC(=O)CC[C@]2(C)[C@H]2CC[C@@]3(C)[C@@H](CC[C@@]34CCC(=O)O4)[C@H]12`, the AC50 in [14] was 14.4 µM (active).
For `O=C(Nc1ccc([N+](=O)[O-])cc1Cl)c1cc(Cl)ccc1O`, the call in [6], in assay [7] and in assay [16] was inactive.
As to `C=CCOC(Cn1ccnc1)c1ccc(Cl)cc1Cl` (stereo not given), the compound was classed as inactive in assay [8] and in [12]. In addition, the AC50 is 9.22 µM (active) in assay [9] and 18.6 µM (active) in [17].
Turning to `CC1(C)C(C=C(Cl)Cl)C1C(=O)OCc1cccc(Oc2ccccc2)c1` (stereo not given), the compound was classed as inactive in assay [9].
Consider `COC(=O)c1ccccc1C(=O)O`, for which, in assay [18], the outcome was inactive.
Regarding `Oc1ccc(C(c2ccc(O)cc2)C(Cl)(Cl)Cl)cc1`, the call in assay [6], in assay [8], in [9] and in [17] was inactive. The AC50 in assay [15] was 29.1 µM (active).
With `N#CSCSc1nc2ccccc2s1`, the call in assay [18], in assay [7] and in [15] was inactive.
Regarding `CSC(=O)c1cccc2nnsc12`, the compound was classed as inactive in assay [12] and in assay [3].
Turning to `OB(O)O`, the call in assay [16] was inactive.
As for `CCOC(=O)NCCOc1ccc(Oc2ccccc2)cc1`, the call in assay [9] was inactive.
Regarding `c1ccc(Nc2ccccc2)cc1`, the compound was classed as inactive in assay [2] and in assay [16].
For the compound `COc1nc(C)nc(NC(=O)NS(=O)(=O)c2ccccc2OCCCl)n1`, the AC50 in assay [7] was 36.2 µM (active); in assay [17], 4.32 µM (active).
As to `CCCCC(CC)CN1C(=O)C2C3C=CC(C3)C2C1=O` (stereo not given), the result in [9] and in assay [11] was inactive.
